Assay outcomes as filed in PubChem BioAssay.
Sfp inh: inhibitors of Bacillus subtilis Sfp phosphopantetheinyl transferase; Biochemical Sfp PPTase activity, qHTS; Potency, µM, actives largely listed as inhibitors; 310,000 tested, 3.5% active;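 further: the enzyme is Sfp with the accession as filed and its product quenches rhodamine fluorescence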
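Fluorescence-quenching assay: 15 nM Sfp-PPTase preincubated 15 min at room temperature with compound, then 5 uM rhodamine-CoA and 12.5 uM BHQ-2-labelled YbbR peptide added. Fluorescence (ex 525/em 598 nm) read at start and after 30 min; difference gives rate.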
L3MBTL1 block: inhibitors of human L3MBTL1; AlphaScreen L3MBTL1–H3K9me1 peptide binding; AID 485360; Potency, µM (series often up to 57.1 µM), usual class: inhibitors; 230,000 tested, 0.66% active; further: nearly all actives have a fitted effect of over 60% in size
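First, the protein-peptide complex forms for 30 min at room temperature (L3MBTL1 50 nM, biotinylated H3K9me1 peptide 75 nM). Next, compounds are pin-transferred and incubated 30 min. Finally, AlphaScreen beads are added and read after 30 min.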
JMJD2A Tudor: blocks the human JMJD2A Tudor domain | O75164 | AlphaScreen JMJD2A-Tudor / H3K4me3 peptide binding | Potency, µM (top dose mostly 114 µM), hits mostly inhibitors | 390,000 tested, 4.4% active; further: nearly all actives have a fitted effect of over 50% in size
BAZ2B block: inhibitors of human BAZ2B bromodomain; 360,000 tested, 4.4% active; Potency, µM (top dose mostly 114 µM), most hits filed as inhibitors; Q9UIF8; AID 504333; AlphaScreen BAZ2B-H3K14Ac peptide displacement; further: nearly all actives have a fitted effect of over 60% in size
Target sequence (Q9UIF8 whole entry, looked up): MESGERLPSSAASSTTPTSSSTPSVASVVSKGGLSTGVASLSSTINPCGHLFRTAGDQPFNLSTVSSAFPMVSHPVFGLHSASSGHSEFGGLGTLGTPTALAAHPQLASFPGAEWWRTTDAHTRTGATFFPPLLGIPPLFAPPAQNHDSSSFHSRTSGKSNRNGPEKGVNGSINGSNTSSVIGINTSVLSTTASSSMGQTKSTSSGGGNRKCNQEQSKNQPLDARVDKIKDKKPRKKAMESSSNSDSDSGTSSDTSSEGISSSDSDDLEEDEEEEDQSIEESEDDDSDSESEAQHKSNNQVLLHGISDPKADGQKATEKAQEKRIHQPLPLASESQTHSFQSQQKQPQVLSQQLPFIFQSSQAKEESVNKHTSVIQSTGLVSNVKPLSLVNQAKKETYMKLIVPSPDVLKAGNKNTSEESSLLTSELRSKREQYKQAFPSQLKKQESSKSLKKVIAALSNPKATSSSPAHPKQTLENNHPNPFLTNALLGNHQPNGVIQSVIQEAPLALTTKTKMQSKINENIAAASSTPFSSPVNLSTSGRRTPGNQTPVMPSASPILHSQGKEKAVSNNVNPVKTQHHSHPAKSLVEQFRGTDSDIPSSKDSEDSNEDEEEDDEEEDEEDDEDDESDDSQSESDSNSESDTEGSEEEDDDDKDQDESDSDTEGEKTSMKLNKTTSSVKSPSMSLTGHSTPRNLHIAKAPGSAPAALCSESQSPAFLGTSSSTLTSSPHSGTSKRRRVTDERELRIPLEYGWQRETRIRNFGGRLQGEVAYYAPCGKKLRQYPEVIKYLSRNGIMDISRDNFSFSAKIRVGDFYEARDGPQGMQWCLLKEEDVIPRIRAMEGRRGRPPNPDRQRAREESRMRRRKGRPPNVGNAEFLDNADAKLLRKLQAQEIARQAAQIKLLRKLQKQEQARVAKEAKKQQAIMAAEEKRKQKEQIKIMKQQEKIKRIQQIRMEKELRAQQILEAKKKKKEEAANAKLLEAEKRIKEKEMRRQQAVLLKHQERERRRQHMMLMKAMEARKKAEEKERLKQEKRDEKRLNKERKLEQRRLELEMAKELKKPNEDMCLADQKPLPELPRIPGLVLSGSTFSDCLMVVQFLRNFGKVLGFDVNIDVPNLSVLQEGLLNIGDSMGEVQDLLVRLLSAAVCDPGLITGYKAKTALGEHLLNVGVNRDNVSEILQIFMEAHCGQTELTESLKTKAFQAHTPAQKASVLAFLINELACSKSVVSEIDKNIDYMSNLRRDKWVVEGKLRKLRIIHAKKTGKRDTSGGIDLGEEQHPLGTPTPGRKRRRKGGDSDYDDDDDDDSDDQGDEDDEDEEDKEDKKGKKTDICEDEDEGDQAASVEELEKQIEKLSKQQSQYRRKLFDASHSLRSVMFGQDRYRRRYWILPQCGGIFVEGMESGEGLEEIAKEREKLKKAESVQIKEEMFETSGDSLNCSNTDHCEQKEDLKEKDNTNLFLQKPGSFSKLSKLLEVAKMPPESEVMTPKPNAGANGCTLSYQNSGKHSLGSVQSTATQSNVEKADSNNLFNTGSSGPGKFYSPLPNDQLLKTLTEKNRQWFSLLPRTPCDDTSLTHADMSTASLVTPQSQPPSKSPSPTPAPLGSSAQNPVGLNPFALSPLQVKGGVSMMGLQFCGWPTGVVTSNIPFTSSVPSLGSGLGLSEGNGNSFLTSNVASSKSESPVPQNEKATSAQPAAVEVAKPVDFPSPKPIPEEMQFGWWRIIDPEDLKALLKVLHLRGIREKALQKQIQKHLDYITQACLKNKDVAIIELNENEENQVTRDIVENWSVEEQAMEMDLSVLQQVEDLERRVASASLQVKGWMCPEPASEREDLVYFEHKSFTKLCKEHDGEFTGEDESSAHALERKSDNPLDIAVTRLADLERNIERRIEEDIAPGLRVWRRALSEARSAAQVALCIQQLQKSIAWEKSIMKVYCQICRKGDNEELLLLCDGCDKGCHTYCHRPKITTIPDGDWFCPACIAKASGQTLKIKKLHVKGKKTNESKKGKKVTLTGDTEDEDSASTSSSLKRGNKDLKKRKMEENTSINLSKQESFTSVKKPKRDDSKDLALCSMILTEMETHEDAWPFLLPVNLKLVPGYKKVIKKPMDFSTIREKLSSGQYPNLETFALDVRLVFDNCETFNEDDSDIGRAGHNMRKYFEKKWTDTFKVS
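BAZ2B 50 nM plus b-H3(5-23)K14Ac 50 nM, PBS pH 7.4/0.01% Tween-20, 30 min RT; compound added (max 110 uM), 30 min RT; streptavidin donor/Ni-chelate acceptor beads 10 ug/mL final, 20 min dark; AlphaScreen read.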
G9a block: blocks human histone lysine methyltransferase G9a; Potency, µM (top dose mostly 102 µM), most hits filed as inhibitors; Q96KQ7; G9a H3K9 monomethylation, AlphaScreen, 2 h; 350,000 tested, 8.8% active; further: nearly all actives have a fitted effect of over 75% in size
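Using a bead-based AlphaScreen, monomethylated H3K9 product from 2 h room-temperature reactions (G9a 20 nM, peptide 500 nM, SAM 20 uM) was detected with 0.5 ug/mL rabbit anti-H3K9me1 antibody.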
HP1b chromo inh: inhibitors of HP1-beta chromodomain binding to methylated histone tails; Potency, µM (titrated, usually from 114 µM), actives largely listed as inhibitors; AlphaScreen HP1-beta / biotin-H3K9me3 peptide binding; P83916; 390,000 tested, 0.56% active; further: nearly all actives have a fitted effect of over 70% in size
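HP1-beta protein (50 nM final) preincubated 30 min at room temperature with biotinylated H3(1-18)K9me3 peptide (50 nM) in PBS pH 7.4, 0.01% Tween-20, then compound added for 30 min. AlphaScreen streptavidin donor/nickel chelate acceptor beads (10 ug/mL final), 30 min dark, luminescence read.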
Numbers stand for hits; . = inactive; ? = inconclusive; / = no result given; [ ] = remark or other dose. Hits are enriched below; roughly 12% of the tested compounds scored in any of these assays. The call rests on the fitted dose curve; in most records, active means well fitted curve in the direction sought with a large enough effect; inconclusive means small, poorly fitted or top-dose-only effect, or another doubt; inactive means no such curve, though single readings can be large; an effect the other way counts as inactive or inconclusive.

SMILES | Sfp inh | L3MBTL1 block | JMJD2A Tudor | BAZ2B block | G9a block | HP1b chromo inh
O=S(=O)(c1cccs1)N1CN(Cc2ccco2)c2nc3ccccc3nc21 | ? | ? | ? | ? | 39.8µM | .
C[C@H](NCCC(c1ccccc1)c1ccccc1)c1ccccc1 | . | / | / | / | .[21.5 µM] | /
Cc1cc(C)c(S(=O)(=O)NCC(c2cccnc2)N2CCN(Cc3ccccc3)CC2)c(C)c1 (stereo not given) | . | / | . | ? | . | .
CCCC(=O)NCC1(N(C)C)CCCCC1 | / | / | . | . | . | .
COc1cccc(NC(=O)Cn2c3ccccc3c3nc4n(c(=O)c32)CCCS4)c1 | . | / | . | . | . | .
Cc1snc(S(=O)(=O)/C(C#N)=N/Nc2cccc(C(F)(F)F)c2)c1C#N | . | / | 50µM | ? | 14µM | .
Cc1cc(Cl)ccc1NS(=O)(=O)c1c(C(=O)N2CCCCCC2)c(C)n(C)c1C | / | / | . | ? | . | .
O=C(c1ccccc1)c1ccc(Oc2ccc([N+](=O)[O-])cc2[N+](=O)[O-])cc1 | / | / | 7.1µM | / | / | ?
CC1(C)CC(NC(=O)c2cc(S(=O)(=O)N3CCOCC3)c(Cl)cc2Cl)CC(C)(C)N1 | / | . | . | 50µM | .[0.501 µM] | .
COc1cccc2cc(C(=O)C3=C(O)C(=O)N(Cc4ccco4)C3c3cccnc3)oc12 (stereo not given) | ? | / | 79µM | . | ? | .
O=C(Cc1ccc(Cl)cc1)Nc1ccc2oc(-c3ccccc3)nc2c1 | / | / | . | . | . | .
O=C1CCc2cc(S(=O)(=O)NC3CCCCC3)cc3c2N1CC3 | / | ? | . | . | 50.1µM | .
CN1CCN(Cc2nc3ccccc3c(=O)n2Cc2nc(-c3cccc([N+](=O)[O-])c3)cs2)CC1 | . | / | ? | 40µM | 25µM | ?
COc1ccc(OC)c(NC(=O)Cn2cc(C(=O)c3cccs3)c3ccccc32)c1 | / | / | . | . | . | .
Cc1cccc2cc(CN(CC3CCCO3)C(=S)NCc3ccco3)c(=O)[nH]c12 (stereo not given) | 50µM | . | . | . | . | .
C/C(=N\N(c1ccccc1)c1ccccc1)c1ccc(N)cc1 | / | / | 22µM | / | / | ?
Cc1ccc(CNC(=O)C2=CCN(S(=O)(=O)c3ccc(C)cc3)CC2)cc1 | . | . | / | . | 32µM | /
CCCN(CCO)Cc1ccc(Br)cc1 | . | . | 20µM | ? | 8.9µM | ?
O=C(NC1CCCC1)c1ccc2nc[nH]c2c1 | . | / | . | . | .[12.7 µM] | .
O=C(CSc1ccsc1[N+](=O)[O-])NCCc1ccc(Cl)cc1 | . | . | . | . | . | .
O=C(c1ccccc1)c1c[nH]c(C(=O)NNc2ccccc2)c1 | . | . | .[11.4 µM] | . | 10µM | .
Cc1nn(C)cc1S(=O)(=O)Nc1ncccn1 | . | / | . | ? | / | .
O=C(O)c1ccc(Cl)c(S(=O)(=O)N(Cc2ccccc2)c2ccccc2)c1 | . | / | . | . | ? | .
CCCC(=O)N1CCc2cc(OC)c(OC)cc2C1c1cc2cc3c(cc2[nH]c1=O)OCO3 (stereo not given) | / | / | . | / | / | .
CCc1cnc2c(c1SCC(=O)NCc1ccc(C)cc1)c(=O)n(C)c(=O)n2C | / | / | . | . | . | .
SMILES | Sfp inh | L3MBTL1 block | JMJD2A Tudor | BAZ2B block | G9a block | HP1b chromo inh
CN(Cc1nccn1C)C(=O)CC1C(=O)NCCN1Cc1ccc(F)cc1Cl (stereo not given) | . | / | ? | . | 39.8µM | .
CCOc1ccc(N/C(=C(/C(Cl)=C(Cl)Cl)[N+](=O)[O-])n2cncn2)cc1 | . | / | / | 8.9µM | 25µM | /
COc1ccccc1CNC(=O)COC(=O)CNS(=O)(=O)c1ccc(C)cc1 | 28µM | / | . | . | 71µM | .
CCN(CC)C(=O)Cn1nc(-c2ccc(Cl)cc2)c2ccccc2c1=O | . | / | . | . | . | ?
CCOC(=O)C1=CN(Cc2ccco2)S(=O)(=O)NC1CC (stereo not given) | / | . | . | / | / | .
Cc1noc(C)c1-c1cc(NCc2cccs2)ncn1 | . | / | / | / | .[0.501 µM] | /
CCN(CC)CCN1C(=O)c2oc3ccccc3c(=O)c2C1c1cccc(Br)c1 (stereo not given) | . | . | . | . | 50µM | .
COc1ccc(C2C3=C(Nc4ncnn42)c2ccccc2CCC3)cc1 (stereo not given) | . | . | . | . | ? | .
COCC(=O)N(Cc1cc2ccc(C)cc2[nH]c1=O)c1ccccc1C | . | . | . | . | . | .
O=C(O)COc1ccccc1/C=N/NC(=O)CSc1nc2ccccc2n1Cc1ccccc1Cl | . | . | ? | 71µM | ? | .
Cc1ccccc1C(=O)NCC(=O)NCC1(N2CCOCC2)CCCCC1 | / | . | . | . | . | .
CCc1nn2c(=O)cc(COC(=O)c3cccc(NC(=O)COc4ccccc4)c3)nc2s1 | / | / | . | . | . | .
O=C(Nc1cccc(C(=O)O)c1)/C(=C\c1ccc2c(c1)OCO2)NC(=O)c1ccc(Br)cc1 | . | / | . | . | . | .
CCCCC[n+]1cccc2c3ccccc3ccc21 | . | / | ? | . | 50µM | .
COCCCNC(=O)C1=CCN(S(=O)(=O)c2ccc(C)cc2)CC1 | . | / | . | . | 35µM | .
O=C(CCn1c(=O)sc2ccccc21)Nc1cccnc1 | . | .[11.4 µM] | . | . | . | .
Cn1cccc1Cc1nnc(SCC(=O)Nc2nccs2)n1CCc1ccccc1 | 79µM | . | ? | ? | 50µM | .
CCOCCCNC(=O)c1cc2c(=O)[nH]c3ccccc3c2n1C | / | / | ? | / | . | .
Cc1ccc(SCc2cc(=O)n3ccsc3n2)c(C)c1 | . | . | / | . | . | /
CC(C)CC(=O)N1CCN(C(=O)c2ccc(-c3ccccc3)cc2)CC1 | . | . | . | . | . | .
CCOc1cc(-c2sc(Nc3ccccc3)n[n+]2C)ccc1OC | . | . | . | ? | 45µM | .
COc1ccc(NC2CCCN(C(=O)CCc3ccccc3F)C2)cc1 (stereo not given) | . | / | ? | . | 50.1µM | .
CCOC(=O)c1c(C)nc(C)c(C(=O)OCC)c1-c1ccccc1 | 45µM | . | . | . | . | .
O=C(CSc1ccccc1C(=O)NCCCN1CCCC1=O)NCc1ccco1 | 44.7µM | . | . | . | ? | .
O=C(N/N=C/c1ccc2c(c1)OCO2)c1ccccn1 | 79µM | . | . | . | . | .
N#CCCN(C(=O)COC(=O)c1cc2ccccc2oc1=O)c1ccccc1 | / | . | . | . | . | .
C=CCNCCOc1c(C)cc(C)cc1Cl | . | . | . | . | . | .
